Reference: PubChem BioAssay AID504710 (Sanford-Burnham Center for Chemical Genomics, 2011)
Active and inactive are the calls of the source.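 How the source made its calls: active means inhibition reaching about 16% in any single replicate (limit read from the data); inactive means the rest.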

Molecular target: Hexokinase HKDC1 (Homo sapiens) (UniProt Q2TB90)
Experiment: HKDC1 hexokinase inhibitors, confirmation, biochemical, single concentration (AID 504710)
Settings: recombinant HKDC1, G6PDH/diaphorase/resazurin fluorescence; at 20 µM; stronger effect = higher value

Sequence of Hexokinase HKDC1 (Homo sapiens) (Q2TB90 whole entry, looked up): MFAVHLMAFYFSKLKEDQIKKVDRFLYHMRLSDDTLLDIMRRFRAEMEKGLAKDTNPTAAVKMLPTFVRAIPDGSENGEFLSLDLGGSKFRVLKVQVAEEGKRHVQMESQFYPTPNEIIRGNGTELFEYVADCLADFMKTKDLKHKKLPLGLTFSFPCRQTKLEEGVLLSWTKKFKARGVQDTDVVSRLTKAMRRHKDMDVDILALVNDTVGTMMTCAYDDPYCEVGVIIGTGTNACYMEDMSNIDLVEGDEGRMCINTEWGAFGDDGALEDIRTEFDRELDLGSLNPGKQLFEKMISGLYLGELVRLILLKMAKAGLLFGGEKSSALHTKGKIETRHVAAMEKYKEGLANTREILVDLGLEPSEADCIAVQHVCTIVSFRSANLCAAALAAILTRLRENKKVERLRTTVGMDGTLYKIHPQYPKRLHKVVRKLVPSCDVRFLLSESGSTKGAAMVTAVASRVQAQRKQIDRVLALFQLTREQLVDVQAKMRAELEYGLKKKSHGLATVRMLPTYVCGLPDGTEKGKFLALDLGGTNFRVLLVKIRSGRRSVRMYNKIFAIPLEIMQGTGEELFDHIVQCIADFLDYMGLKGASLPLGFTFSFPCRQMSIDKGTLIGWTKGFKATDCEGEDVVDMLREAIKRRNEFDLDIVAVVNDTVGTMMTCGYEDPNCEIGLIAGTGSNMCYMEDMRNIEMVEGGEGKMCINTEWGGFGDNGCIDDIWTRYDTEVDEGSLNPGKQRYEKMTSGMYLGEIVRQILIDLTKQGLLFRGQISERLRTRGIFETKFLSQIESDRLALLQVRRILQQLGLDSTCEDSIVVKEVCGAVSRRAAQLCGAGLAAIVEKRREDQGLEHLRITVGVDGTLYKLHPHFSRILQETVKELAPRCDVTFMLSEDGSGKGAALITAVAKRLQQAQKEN

inhibition, inactive:
COc1cc(SC#N)ccc1N=Cc1c(C)[nH]n(-c2ccc(Cl)cc2)c1=O -38.2%
CC(=NNC(=S)Nc1cccc(Cl)c1)c1ccccn1 -63.5%
Cc1cc(C)nc(/N=c2/ssnc2Cl)c1 -84.2%
CCOC(=O)Cn1c2ccc(F)cc2c2nc(C)sc21 -36.6%
O=C(O)c1ccc(NC2=C(Cl)C(=O)c3ccccc3C2=O)cc1 -94.3%
COc1ccc(NC(=O)Cc2c[nH]c3ccccc23)cc1S(=O)(=O)N1CCCCC1 -35.1%
Cn1c(SSc2ccc(-c3cccnc3)n2C)ccc1-c1cccnc1 -248%
Cc1nonc1C(=O)N/N=C/c1ccc(O)cc1O -33.6%

inhibition, active:
O=C1C(Cl)=C(Oc2ccccc2)C(=O)c2ccccc21 77.7%
COC1=C(OC)C(=O)C(Sc2ccc3ccccc3c2)=CC1=O 71.3%
CCOc1ccc2c(c1)C(NC(C)=O)C(=O)N2CCN1CCOCC1 (stereo unspecified) 60.9%
N#Cc1ccc(CSc2nnc(NC(=O)c3ccc4ncsc4c3)s2)cc1 40.7%
Cn1c2ccccc2c(=O)c2c(=O)n(-c3ccc(F)cc3)c(-c3cccs3)nc21 66%
Cc1ccc(-n2c3nc(=O)[nH]c(=O)c-3cc3cc([N+](=O)[O-])ccc32)cc1 56.2%
COc1ccc(N2C3=C(CC4=C2CCCC4=O)C(=O)CCC3)cc1 47.1%
O=Cc1[nH]c2ccccc2c1N(C(=O)CCl)c1ccccc1 34%
